71 compounds from PubChem BioAssay AID1259420 (Broad Institute, 2018) can be followed below.

This assay is described as follows: T. gondii intracellular growth, IFN-gamma absent, dose response, cell-based (AID 1259420).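 Also: host cells were HeLa; final incubation lasted 72 hours.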 The note with it: Toxoplasma gondii growth in host cells, no IFN-gamma.

Each structure is given as a SMILES string. Where “and” joins values, the source holds several entries; their conditions need not be identical. Equal values may be shown once. Hit rate of the full screen: of about 1,000 compounds, about 250 (25%) were called active. About 31% were inconclusive and are not listed. No rule for the calls is given here. Not all results are given here. Measured potencies and affinities stand elsewhere.

As to `CN(C)CCNC(=O)c1ccc2onc(-c3coc(C4CC4)n3)c2c1`, the max activity (at 19.5 µM unless noted) is 24.6% (inactive).
On the same count and under the same terms, the same measure for `COc1ccccc1Cn1ncc2c1CCCC2NC(=O)c1cc(-c2cccs2)no1` (stereo not drawn): 11.7% [at 1.2 µM] (inactive); for `O=C(C1CCOCC1)N1CC(=O)N2[C@H](C1)[C@@H](c1ccc(/C=C/c3ccccc3)cc1)[C@@H]2CO`: 10.5% [at 0.6 µM] (inactive); for `O=C(C1CCC1)N1CC(=O)N2[C@H](CO)[C@H](c3ccc(Br)cc3)[C@H]2C1`: -11.4% [at 10 µM] (inactive).
Still for that read-out and setting: with `Cc1nc(Cn2cnc(-c3nc(C(=O)NCc4cc(F)cc(F)c4)c4ccccn34)c2)cs1` the figure was 15.4% (inactive).
Still for that read-out and setting: with `COC(=O)c1sccc1S(=O)(=O)N[C@@H]1CC[C@@H](N)C1` the figure was -5.2% (inactive); with `CN(c1ccccc1)c1ccc2ccc(C(=O)N3CCCC3)cn12`, -21% [at 0.16 µM] (inactive).
Consider `O=C(c1ccc(F)cc1)N1c2ccccc2Sc2ccc(C(F)(F)F)cc21`, for which the max activity (at 19.5 µM unless noted) is 12.1% [at 10 µM] (inactive).
On the same count and under the same terms, the same measure for `O=C(NC1CCCC1)N1CCCCN2[C@@H](CO)[C@@H](c3ccc(-c4cccnc4)cc3)[C@@H]2C1`: -13.7% [at 2.6 µM] (inactive); for `CCc1ccc(S(=O)(=O)N2CCC3(CCC(C(=O)N4CCCC4)O3)CC2)cc1` (stereo not drawn): -11.2% [at 1.2 µM] (inactive); for `COc1cccc(C(=O)Nc2ccc3c(c2)C(=O)N(C)[C@@H]2CC[C@H](CC(=O)N[C@H](C)c4ccccc4)O[C@@H]2CO3)c1`: -19.3% [at 1.2 µM] (inactive).
Still for that read-out and setting: with `CN1C(=O)c2cc(NC(=O)Cc3cccs3)ccc2OC[C@@H]2O[C@H](CC(=O)NCC3CCCCC3)CC[C@@H]21` the figure was 9.14% [at 0.6 µM] (inactive).
On the same count and under the same terms, the same measure for `CN1C(=O)c2cc(NC(=O)Cc3cccs3)ccc2OC[C@@H]2O[C@H](CC(=O)N[C@@H]3CCN(Cc4ccccc4)C3)CC[C@@H]21`: 32% (inactive).
Regarding `CN1C(=O)c2cc(NC(=O)Cc3cccs3)ccc2OC[C@@H]2O[C@H](CC(=O)N[C@H]3CCN(Cc4ccccc4)C3)CC[C@@H]21`, the max activity (at 19.5 µM unless noted) is 35.3% (inactive) and 9.67% (inactive).
Same read-out and setting: with `Cc1ccccc1-c1ccc([C@H]2[C@H](CO)N3CCCCN(S(=O)(=O)Cc4ccccc4)C[C@@H]23)cc1` the figure was 27% (inactive).
The same measure, in the same setting: with `O=C(NCC1CC1)C1CN(C(=O)c2ccoc2)CC12CCOCC2` (stereo not drawn) the figure was 10.2% [at 0.16 µM] (inactive).
Consider `CS(=O)(=O)N1CC(=O)N2[C@H](C1)[C@@H](c1ccc(C#CCC3CCCC3)cc1)[C@@H]2CO`, for which the max activity (at 19.5 µM unless noted) is 17.8% [at 0.3 µM] (inactive).
The same measure, in the same setting: the same measure for `Cc1ccccc1S(=O)(=O)N1CC[C@H]2[C@H](CO)Nc3ccc(-c4ccc(F)cc4)cc3[C@H]21`: -15.5% [at 5 µM] (inactive).
For the compound `CC(C)CNC(=O)C1Cn2ccnc2C2(CCN(c3ncccn3)CC2)O1` (stereo not drawn), under “at 19.5 µM unless noted”, the max activity is -6.18% (inactive).
As to `Fc1cccc(CN2CCC3(CC2)CC(OCC2CC2)CO3)c1` (stereo not drawn), where the note is “at 19.5 µM unless noted”, the max activity was -29.4% [at 10 µM] (inactive).
Take `COc1cccc(-c2nn(CC3CC3)c3c2[C@@H]2CN(C(=O)c4ccccc4)C[C@@H]2C3)c1`: the max activity (at 19.5 µM unless noted) was 29.4% (inactive).
Still for that read-out and setting: the same measure for `O=C(Cc1cccnc1)N1CC(=O)N2[C@H](CO)[C@H](c3ccc(/C=C/c4ccccc4)cc3)[C@@H]2C1`: -6.67% [at 10 µM] (inactive); for `O=C(Cc1cccnc1)N1CC(=O)N2[C@H](CO)[C@@H](c3ccc(/C=C/c4ccccc4)cc3)[C@H]2C1`: 15.6% (inactive); for `COCC(=O)N1CC(=O)N2[C@H](CO)[C@@H](c3ccc(-c4ccccc4F)cc3)[C@H]2C1`: 10.5% [at 0.3 µM] (inactive).
On the same count and under the same terms, with `O=C(Cc1cccnc1)N1CC(=O)N2[C@H](CO)[C@@H](c3ccc(/C=C/c4ccccc4)cc3)[C@@H]2C1` the figure was 14.8% (inactive); with `Cc1ccccc1-c1ccc([C@@H]2[C@H](CO)N3C(=O)CN(C(=O)c4ccncc4)C[C@@H]23)cc1`, 13% (inactive).
On to `COC(=O)/C=c1\sc2nc(=O)c(C)nn2c1=O`, for which the max activity (at 19.5 µM unless noted) was -11.2% [at 10 µM] (inactive).
On the same count and under the same terms, the same measure for `COc1ccccc1-c1ccc(C2[C@@H]3CN(S(=O)(=O)c4ccc(C)cc4)C[C@H]2N3)cc1` (stereo partly drawn): 22.8% (inactive); for `COc1ccc(S(=O)(=O)N2CCC(c3nc4ccc(-c5ccncc5)cn4n3)CC2)cc1`: -32.4% [at 10 µM] (inactive); for `Cc1nc(N2CCCC2)nc2c1CCN(S(=O)(=O)c1ccccc1)CC2`: -5.81% [at 10 µM] (inactive).
Same read-out and setting: with `Cc1cccc(S(=O)(=O)N2CCc3nc(-c4cnn(C)c4)nc(NC4CC4)c3C2)c1` the figure was -22.6% [at 1.2 µM] (inactive); with `CC(C)(C)NC(=O)[C@@H]1CC2CCCCC2CN1C[C@@H](O)[C@H](Cc1ccccc1)NC(=O)[C@H](CC(N)=O)NC(=O)c1ccc2ccccc2n1` (stereo partly drawn), -8.44% (inactive); with `CC/C(=C(\c1ccccc1)c1ccc(OCCN(C)C)cc1)c1ccccc1`, 22.1% (inactive).
Still for that read-out and setting: with `CCCNC(=O)c1cc(-c2ccn(CC3CC3)n2)n2ccccc12` the figure was -19.1% [at 10 µM] (inactive); with `Cc1ccc(-c2cc(O)c3c(c2)CN(C(=O)CCN2CCCO2)CCO3)s1`, 12.4% [at 10 µM] (inactive).
On to `N#Cc1ccc(-c2ccc([C@@H]3[C@@H](CO)N4C(=O)CNC[C@H]34)cc2)cc1`, for which the max activity (at 19.5 µM unless noted) was 33.8% (inactive).
As to `O=C1CNC[C@@H]2[C@H](c3ccc(C#Cc4cccnc4)cc3)[C@H](CO)N12`, the max activity (at 19.5 µM unless noted) was 16.3% (inactive).
Still for that read-out and setting: the same measure for `O=S1(=O)c2ccccc2C2(CCN(CC3CC3)C2)N1Cc1ccc(F)cc1` (stereo not drawn): 13.7% (inactive); for `CN(Cc1ccccn1)C(=O)C1=NOC2(CCN(S(=O)(=O)c3cccc(F)c3)C2)C1` (stereo not drawn): -20.7% [at 10 µM] (inactive); for `CC(C)n1c(C(=O)Nc2cccc(F)c2)nc2c1CCN(Cc1ccccc1)C2`: -15.6% [at 10 µM] (inactive).
The same measure, in the same setting: with `CCC(=O)N1CC(=O)N2[C@H](CO)[C@H](c3ccc(C#CCC(C)C)cc3)[C@H]2C1` the figure was 13.7% (inactive).
As to `O=C1CNC[C@@H]2[C@H](c3ccc(C#Cc4cccnc4)cc3)[C@@H](CO)N12`, where the note is “at 19.5 µM unless noted”, the max activity is -12.5% [at 0.16 µM] (inactive).
`COC1CCCC(C(=O)N2CCC3(CC2)C(=O)Nc2ccc(-c4ccc(C(C)=O)cc4)cc23)C1` (stereo not drawn): the max activity (at 19.5 µM unless noted) was -15.4% [at 10 µM] (inactive).
In the case of `CC(C)CC#Cc1ccc([C@@H]2[C@H](CO)N3C(=O)CN(C(=O)c4cccc(F)c4)C[C@@H]23)cc1`, the max activity (at 19.5 µM unless noted) was 12.3% [at 1.2 µM] (inactive).
On the same count and under the same terms, with `CC(C)CC#Cc1ccc([C@H]2[C@H]3CN(C(=O)Nc4cc(F)ccc4F)CC(=O)N3[C@H]2CO)cc1` the figure was 31.4% (inactive).
As for `CC(C)CC#Cc1ccc([C@H]2[C@@H](CO)N3C(=O)CN(C(=O)c4cccc(F)c4)C[C@H]23)cc1`, the max activity (at 19.5 µM unless noted) was 19.6% (inactive).
Same read-out and setting: the same measure for `CC(C)CC#Cc1ccc([C@H]2[C@@H](CO)N3C(=O)CN(C(=O)Nc4cc(F)ccc4F)C[C@H]23)cc1`: 17.1% (inactive); for `COc1ccc(CN2CCC3(CC(n4cnnc4)CO3)C2)cc1` (stereo not drawn): 41.3% (inactive).
Take `O=C(Cc1cccnc1)N1CC(=O)N2[C@H](CO)[C@H](c3ccc(C#CC4CCCCC4)cc3)[C@@H]2C1`: the max activity is, setting by setting: (at 10 µM) -8.18% (inactive); (at 19.5 µM) 7.75% (inactive).
On to `O=C(CC(F)(F)F)N1C[C@@H]2[C@H](c3ccccc31)[C@H](CO)N2CC1CCOCC1`, for which the max activity (at 19.5 µM unless noted) was -6.58% [at 5 µM] (inactive).
Still for that read-out and setting: the same measure for `CN(C)C(=O)c1ccc(-c2ccc([C@H]3[C@H](CO)N4C(=O)CN(C(=O)CC5CC5)C[C@@H]34)cc2)cc1`: -9.43% [at 0.3 µM] (inactive); for `O=C(C1CCCCC1)N1[C@H](CO)[C@@H]2c3ccccc3N(S(=O)(=O)c3ccccc3)C[C@@H]21`: 10.6% [at 5 µM] (inactive).
The same measure, in the same setting: with `CN(C)C(=O)c1cccc(-c2ccc(C3[C@H]4CNC[C@@H]3N4Cc3ccccc3C(F)(F)F)cc2)c1` (stereo partly drawn) the figure was -11.4% (inactive); with `COc1ccc(C#Cc2ccc3c(c2)[C@H]2[C@H](CCN2C(=O)c2cnccn2)[C@H](CO)N3)cc1`, 21.9% (inactive); with `COCC(=O)N1CC(=O)N2[C@H](CO)[C@@H](c3ccc(-c4ccncc4)cc3)[C@H]2C1`, 9.86% [at 2.6 µM] (inactive).
In the case of `CC(C)c1ccc(C(=O)N=C(N)N)cc1S(C)(=O)=O`, the max activity (at 19.5 µM unless noted) was -6.61% [at 10 µM] (inactive).
Consider `O=C1CNC[C@H]2[C@@H](c3ccc(C#Cc4cccnc4)cc3)[C@@H](CO)N12`, for which the max activity (at 19.5 µM unless noted) was -4.61% [at 1.2 µM] (inactive).
The same measure, in the same setting: with `NCCCCCCNS(=O)(=O)c1ccc2c(Cl)cccc2c1` the figure was -5.19% [at 10 µM] (inactive); with `NC(=O)CN1CCOCCOCCN(CC(N)=O)CCOCC1`, 5.9% [at 5 µM] (inactive); with `COCCN(CCOC)C(=O)c1cc2c(c3ccccc3n2CC2CC2)n1-c1ncccn1`, 18% (inactive).
Still for that read-out and setting: the same measure for `CN(C)S(=O)(=O)N1C[C@@H]2CN(Cc3ccoc3)CCO[C@H]2C1`: -18.6% (inactive); for `COC[C@H]1CN(C)C[C@]12CCN(C(=O)c1cc3ccccc3s1)C2`: 11.6% (inactive).
For `CCN1[C@@H]2CCN(C(=O)CC3CC3)CC[C@@H]2Oc2ccccc2S1(=O)=O`, the max activity (at 19.5 µM unless noted) was 19.2% [at 1.2 µM] (inactive).
In the case of `O=S1(=O)c2ccccc2OCC2(CCN(Cc3ccccc3)CC2)CN1CC1CC1`, the max activity (at 19.5 µM unless noted) was 19.2% (inactive).
On to `O=C(NCc1cncc2c1CCN(Cc1cccc(F)c1)C2)C1CC1`, for which the max activity reads like this: (at 5 µM) 9.94% (inactive); (at 19.5 µM) 14% (inactive).
Take `CC(=O)N1CCN(C(C)C)C(c2nnc3ccc(C(=O)N4CCCC4)cn23)C1` (stereo not drawn): the max activity (at 19.5 µM unless noted) was -12.1% [at 10 µM] (inactive).
Take `COc1ccccc1-c1ccc2c(c1)[C@H]1[C@H](CCN1Cc1ccccc1F)[C@@H](CO)N2`: the max activity (at 19.5 µM unless noted) was 20.2% (inactive).
On the same count and under the same terms, with `Cc1cccc(S(=O)(=O)N2CC[C@@H]3[C@@H](CO)Nc4ccc(-c5ccccc5F)cc4[C@@H]32)c1` the figure was -19% [at 0.6 µM] (inactive); with `COc1ccccc1-c1ccc2c(c1)[C@H]1[C@H](CCN1S(=O)(=O)c1ccc(C)cc1)[C@@H](CO)N2`, 21.4% (inactive); with `O=S(=O)(c1cccc(F)c1)N1CC[C@@H]2[C@H]1c1cc(Br)ccc1N[C@@H]2CO`, 7.04% (inactive).
Still for that read-out and setting: the same measure for `CCC(=O)N1CC[C@@H]2[C@H]1c1cc(C#Cc3ccccc3F)ccc1N[C@@H]2CO`: -12.6% (inactive).
